For one assay, the system named is FYN. The conditions noted are these: concentration: 1 μM, replicates: in singlicate; n = 1.
The subject of another assay is GAK. The conditions noted are these: concentration: 1 μM, replicates: in singlicate; n = 1.
A further assay concerns T1, GCN2(Kin.Dom.2,S808G).
T1 construct: gene EIF2AK4
As to conditions: concentration: 1 μM, replicates: in singlicate; n = 1.

Another assay has as its system GRK1. The conditions noted are these: concentration: 1 μM, replicates: in singlicate; n = 1.
A further assay relates to T2, GRK2.
T2 construct: gene ADRBK1
As to conditions: concentration: 1 μM, replicates: in singlicate; n = 1.

The test system of another assay is T3, GRK3.
T3 construct: gene ADRBK2
The conditions noted are these: concentration: 1 μM, replicates: in singlicate; n = 1.

The next assay concerns GRK4. As to conditions: concentration: 1 μM, replicates: in singlicate; n = 1.
In another assay the test system is GRK7. The conditions noted are these: concentration: 1 μM, replicates: in singlicate; n = 1.
A further assay has as its system GSK3A. As to conditions: concentration: 1 μM, replicates: in singlicate; n = 1.
The next assay concerns GSK3B. The conditions noted are these: n = 1.
Another assay has as its system T4, HASPIN.
T4 construct: gene GSG2
The conditions noted are these: concentration: 1 μM, replicates: in singlicate; n = 1.

A further assay relates to HCK. The conditions noted are these: concentration: 1 μM, replicates: in singlicate; n = 1.
A further assay concerns HIPK1. The conditions noted are these: concentration: 1 μM, replicates: in singlicate; n = 1.
In the next assay the test system is HIPK2. As to conditions: concentration: 1 μM, replicates: in singlicate; n = 1.
A further assay has as its system HIPK3. The conditions noted are these: concentration: 1 μM, replicates: in singlicate; n = 1.
Another assay deals with HIPK4. The conditions noted are these: concentration: 1 μM, replicates: in singlicate; n = 1.
Another assay relates to HPK1. As to conditions: concentration: 1 μM, replicates: in singlicate; n = 1.
The next assay relates to HUNK. The conditions noted are these: concentration: 1 μM, replicates: in singlicate; n = 1.
A further assay concerns ICK. The conditions noted are these: concentration: 1 μM, replicates: in singlicate; n = 1.
Another assay deals with IGF1R. As to conditions: concentration: 1 μM, replicates: in singlicate; n = 1.
[1] abbreviates: concentration: 1 μM, replicates: in singlicate.

Like-named read-outs stand apart in the source and are kept apart here.
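Also: KINOMEscan kinase panel screen.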

On to `Fc1ccc(-c2ncn(C3CCNCC3)c2-c2ccnc(Oc3ccc(-c4ccccc4)cc3)n2)cc1` [SB-245391], for which the “%Inh” value with FYN was found to be 20%; in the assay on GAK, 22%; with GCN2(Kin.Dom.2,S808G), 18%; in the assay on GRK1 it was 19%; with GRK2, 12%; in the assay on GRK3 it was 22%. Besides, the “%Inh” value is listed as 0% in the assay with GRK4; 32% in the assay on GRK7; 0% in the assay with GSK3A; 27% with GSK3B (setting [1]); 24% in the assay with HASPIN; 31% with HCK. Besides, the “%Inh” value is listed as 5% in the assay with HIPK1; 0% with HIPK2; 31% with HIPK3; 27% in the assay on HIPK4; 29% in the assay with HPK1; 38% in the assay on HUNK. Further, the “%Inh” value turned out to be 25% in the assay with ICK and 48% in the assay with IGF1R.

As for `CCc1ccc(-c2ccc3c(c2)-c2c(cnn2C)S(=O)(=O)N3C)cc1`, the “%Inh” value with FYN came to 3%; in the assay with GAK it was 8%; in the assay on GCN2(Kin.Dom.2,S808G), 16%; in the assay on GRK1, 11%; in the assay on GRK2, 0%; with GRK3, 0%. The “%Inh” value with GRK4 is 16%; in the assay with GRK7, 0%; in the assay with GSK3A, 0%; in the assay with GSK3B (setting [1]), 13%; in the assay with HASPIN, 0%; with HCK it was 0%. Besides, the “%Inh” value in the assay on HIPK1 is on record as 0%; in the assay with HIPK2, 0%; with HIPK3, 11%; in the assay with HIPK4 it was 8%; in the assay with HPK1 it was 17%; in the assay on HUNK, 0%. Further, the “%Inh” value in the assay with ICK and in the assay on IGF1R was 4% in each case.

With `COC(=O)Nc1nc2cc(Oc3ccc(NC(=O)Nc4cc(C(F)(F)F)ccc4F)cn3)ccc2[nH]1.Cl.Cl` [GW681170], the “%Inh” value was determined as 41% in the assay on FYN; 5% in the assay with GAK; 0% in the assay with GCN2(Kin.Dom.2,S808G); 0% with GRK1; 0% in the assay on GRK2; 0% in the assay on GRK3. Moreover, the “%Inh” value with GRK4 was determined as 0%; in the assay with GRK7 it was 0%; in the assay on GSK3A, 0%; with GSK3B (setting [1]), 8%; in the assay on HASPIN, 47%; in the assay on HCK, 15%. Besides, the “%Inh” value is reported as 0% in the assay with HIPK1; 0% with HIPK2; 0% in the assay with HIPK3; 91.6% with HIPK4; 16% with HPK1; 7% with HUNK. Further, the “%Inh” value was found to be 0% with ICK and 12% in the assay on IGF1R.

As for `Cc1occc1-c1ncc(OC[C@@H](N)Cc2c[nH]c3ccccc23)cc1-c1ccc2[nH]nc(C)c2c1.O=C(O)C(F)(F)F` [GSK682037], the “%Inh” value in the assay with FYN is reported as 86%; in the assay with GAK, 82%; with GCN2(Kin.Dom.2,S808G), 0%; in the assay on GRK1 it was 3%; in the assay on GRK2, 0%; in the assay with GRK3, 0%. The “%Inh” value in the assay on GRK4 is recorded as 62%; with GRK7 it was 43%; in the assay on GSK3A it was 64%; with GSK3B (setting [1]), 55%; with HASPIN, 65%; in the assay with HCK it was 0%. Besides, the “%Inh” value in the assay with HIPK1 was 0%; with HIPK2, 0%; in the assay on HIPK3 it was 7%; in the assay with HIPK4, 35%; in the assay on HPK1 it was 90%; in the assay on HUNK, 79%. Further, the “%Inh” value in the assay with ICK is on record as 0%; in the assay with IGF1R it was 7%.

Take `COc1cc(Nc2nccc(N3CCC(NC(=O)Nc4cccc(C(C)=O)c4)C3)n2)cc(OC)c1OC` (centres unmarked) [GSK1379753]: the “%Inh” value in the assay with FYN is given as 40%; in the assay with GAK, 34%; in the assay on GCN2(Kin.Dom.2,S808G), 0%; in the assay on GRK1, 2%; in the assay on GRK2, 0%; in the assay with GRK3 it was 16%. The “%Inh” value in the assay with GRK4 stood at 0%; in the assay with GRK7, 0%; in the assay on GSK3A, 0%; in the assay on GSK3B (setting [1]), 1%; in the assay on HASPIN, 0%; with HCK it was 0%. Further, the “%Inh” value in the assay with HIPK1 is given as 0%; in the assay with HIPK2 it was 0%; with HIPK3 it was 3%; with HIPK4, 0%; in the assay on HPK1, 55%; with HUNK, 0%. Also, the “%Inh” value in the assay on ICK came out at 11%; in the assay on IGF1R, 0%.

In the case of `CN1CCN(CCCNc2nccc(-c3c(-c4ccc(F)cc4)nn4cc(C(F)(F)F)ccc34)n2)CC1` [GW621581], the “%Inh” value in the assay on FYN is given as 0%; in the assay on GAK, 78%; with GCN2(Kin.Dom.2,S808G), 4%; with GRK1, 0%; in the assay on GRK2, 4%; in the assay with GRK3, 0%. Also, the “%Inh” value was determined as 8% in the assay on GRK4; 0% in the assay on GRK7; 25% in the assay on GSK3A; 3% in the assay with GSK3B (setting [1]); 0% in the assay with HASPIN; 14% with HCK. Besides, the “%Inh” value turned out to be 0% in the assay on HIPK1; 2% with HIPK2; 0% in the assay on HIPK3; 0% in the assay with HIPK4; 30% in the assay on HPK1; 0% with HUNK. For the same compound, the “%Inh” value in the assay with ICK and in the assay with IGF1R was 0% in each case.

Consider `COc1cc(Nc2ncc3c(C)nc(-c4cc5ccccc5[nH]4)n3n2)cc(OC)c1OC` [GW869516], for which the “%Inh” value in the assay on FYN is 30%; with GAK, 34%; with GCN2(Kin.Dom.2,S808G), 88%; with GRK1, 0%; in the assay with GRK2, 0%; in the assay on GRK3 it was 0%. Besides, the “%Inh” value with GRK4 is 19%; with GRK7, 0%; in the assay on GSK3A, 0%; in the assay on GSK3B (setting [1]), 0%; in the assay with HASPIN, 0%; in the assay with HCK, 16%. In addition, the “%Inh” value in the assay on HIPK1 came out at 79%; in the assay on HIPK2 it was 0%; with HIPK3, 0%; in the assay on HIPK4 it was 17%; with HPK1, 2%; with HUNK, 0%. The “%Inh” value in the assay on ICK and with IGF1R was 0% in each case.

With `O=C(Nc1n[nH]c2cc(-c3ccoc3)ccc12)C1CC1` [SB-738481], the “%Inh” value with FYN was found to be 0%; in the assay with GAK, 2%; in the assay with GCN2(Kin.Dom.2,S808G), 0%; in the assay with GRK1 it was 18%; with GRK2, 0%; in the assay with GRK3, 0%. Further, the “%Inh” value with GRK4 is 44%; in the assay with GRK7, 9%; in the assay on GSK3A it was 92.7%; with GSK3B (1 µM) it was 54%; with HASPIN, 27%; in the assay with HCK it was 0%. Moreover, the “%Inh” value amounted to 57% with HIPK1; 65% in the assay with HIPK2; 58% with HIPK3; 46% with HIPK4; 7% with HPK1; 0% in the assay on HUNK. Also, the “%Inh” value in the assay on ICK was 94.8%; in the assay with IGF1R, 0%.

As for `Nc1n[nH]c2cnc(-c3ccccc3)cc12` [SB-642124], the “%Inh” value was found to be 25% in the assay on FYN; 13% in the assay with GAK; 11% with GCN2(Kin.Dom.2,S808G); 0% in the assay with GRK1; 0% in the assay with GRK2; 42% in the assay with GRK3. Besides, the “%Inh” value is recorded as 10% in the assay with GRK4; 0% with GRK7; 40% with GSK3A; 25% with GSK3B (1 µM); 68% in the assay with HASPIN; 0% with HCK. In addition, the “%Inh” value in the assay on HIPK1 came to 64%; in the assay with HIPK2 it was 78%; in the assay on HIPK3 it was 88%; with HIPK4, 7%; with HPK1, 58%; in the assay on HUNK, 0%. For the same compound, the “%Inh” value stood at 26% with ICK and 0% in the assay with IGF1R.

`CC(C)(C)c1ccc2nccc(Nc3cccc(O)c3)c2c1` [GW856795]: the “%Inh” value was 71% with FYN; 62% in the assay with GAK; 15% in the assay on GCN2(Kin.Dom.2,S808G); 9% in the assay on GRK1; 39% with GRK2; 0% with GRK3. Moreover, the “%Inh” value is 16% with GRK4; 17% in the assay with GRK7; 0% in the assay with GSK3A; 9% in the assay with GSK3B (setting [1]); 27% in the assay with HASPIN; 60% in the assay with HCK. In addition, the “%Inh” value in the assay on HIPK1 came to 18%; with HIPK2, 50%; with HIPK3, 0%; in the assay with HIPK4, 0%; in the assay with HPK1, 37%; in the assay with HUNK, 0%. The “%Inh” value in the assay on ICK worked out at 24%; in the assay with IGF1R, 0%.

Values taken from paper PMC5540273 (PLoS ONE, 2017).
